Experimental data reported in PubChem BioAssay AID720565 (National Center for Advancing Translational Sciences (NCATS), 2013).
Inconclusive results are not listed. Calls of active or inactive are those of the source. The call rests on the fitted dose curve; in most records, active means well fitted activation curve with a large enough effect; inconclusive means small, poorly fitted or top-dose-only effect; inactive means no such curve, though single readings can be large or run the other way.

assay: qHTS for small molecules that induce genotoxicity in ELG1 expressing cells: Confirmatory Assay for Cherry-picked Compounds; details: ELG1-luciferase reporter cells, luminescence, 16 h; series mostly up to 46.1 µM; further: nearly all actives have a fitted effect of over 35% in size
Text: Cancer cells divide rapidly compared to normal cells in the body. During cell division, cancer cells need to duplicate their genome by DNA replication. The failure of genome duplication leads to cancer cells' death. Therefore, inhibitors of DNA replication could specifically kill cancer cells. Based on this concept, many chemotherapeutic agents were developed and have been used to treat cancer patients. However, there are a limited number of agents available in the clinical setting, and some of those that do exist have low efficacy and severe side effects. Therefore, if we can find the compounds that effectively block DNA replication either by directly damaging DNA or by inhibiting other cellular mechanisms, the options for cancer treatment will be broadened. We developed a quantitative high-throughput ELG1-luciferase reporter gene assay. Since the level of human ELG1 protein is enhanced in response to genetic stresses, increases in luciferase activity can be used to identify compounds that cause genetic stress. The data herein is the result of the confirmation assay against the cherry picked compounds selected from the primary qHTS (AID 504466). Activation is the desired outcome for this assay. NIH Chemical Genomics Center [NCGC] NIH Molecular Libraries Probe Centers Network [MLPCN] MLPCN Grant: MH092164 Assay Provider: Kyungjae Myung, National Human Genome Research Institute, NIH
For genotoxicity screening, 2,000 cells/ well (5 uL volume) were dispensed into white, solid-bottom 1536-well plates using a solenoid-based dispenser. Following transfer of 23 nL compound or DMSO vehicle by a pin tool, the plates were incubated 16 hr at 37 C, 5% CO2. Five microliter of ONE-Glo reagent (Promega) was then added to each plate. The assay plates were incubated for 30 min at room temperature followed by quantification of the luciferase activity using the PerkinElmer ViewLux CCD-based plate reader.
Potency means the concentration at half of the fitted maximal effect.

SMILES	Potency
CCCCCCCCCCCCCC(=O)O[C@@H]1[C@@H](C)[C@@]2(O)[C@H](C=C(CO)C[C@]3(O)C(=O)C(C)=C[C@@H]23)[C@@H]2C(C)(C)C12OC(C)=O (some centres not stated)	0.0089 µM (active)
C=C(C)[C@@]12OC3(c4ccccc4)O[C@@H]1[C@@H]1[C@@H]4O[C@]4(CO)[C@@H](O)[C@]4(O)C(=O)C(C)=C[C@H]4[C@@]1(O3)[C@H](C)[C@H]2OC(=O)/C=C/C=C/c1ccccc1	0.05 µM (active)
CCCSc1ccc2nc(NC(=O)OC)[nH]c2c1	8.88 µM (active)
C[C@@H]1C[C@@H]2[C@H]([C@H]3C=C(COC(=O)c4ccccc4)[C@@H](O)[C@]4(O)[C@@H](O)C(OC(=O)c5ccccc5)=C[C@@]14C3=O)C2(C)C	0.5 µM (active)
CCCC(=O)O[C@@H]1[C@@H](C)[C@@]2(O)[C@@H](C=C(CO)C[C@]3(O)C(=O)C(C)=C[C@@H]23)[C@@H]2C(C)(C)[C@]12OC(=O)CCC	0.0996 µM (active)
O=C(CCl)c1ccc(O)c(O)c1	inactive
CC(=O)OCC1=C[C@H]2[C@@H]3C(C)(C)[C@]3(OC(=O)Cc3ccccc3)C[C@@H](C)[C@]2(O)[C@@H]2C=C(C)C(=O)[C@@]2(O)C1	0.396 µM (active)
